Experimental data as given in PubChem BioAssay (Tox21).
Results filed as inconclusive are left out. Calls of active or inactive are those of the source. Calls follow the shape of the dose curve; as a rule, active = well fitted curve in the direction sought with a large enough effect in the repeat runs; inconclusive = weak or mixed curves; inactive = no such curve, though single readings can be large; an effect the other way counts as inactive or inconclusive.

How the values were obtained:
[1] = qHTS RealTime-Glo MT Cell Viability Assay in HEK293 cells - 32 hour (AID 1224868); conditions: RealTime-Glo luminescence; series mostly up to 76.8 µM; also: top concentration of the series differs between compounds; nearly all actives have a fitted effect of over 50% in size
Procedure, shortened: (§1)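 Assay medium contained NanoLuc luciferase plus cell-permeant prosubstrate, added with HEK293 cells at 600 cells/well. After 5 h at 37 C/5% CO2 compounds were added; plates stayed at 37 C for 40 h with serial luminescence reads.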

[2] = A CellTox Green Cytotoxicity Assay to monitor cytotoxicity in HEK293 cells - 0 hour (AID 1224869); conditions: CellTox Green fluorescence; series mostly up to 76.8 µM; also: nearly all actives have a fitted effect of over 50% in size
Procedure, shortened: (§2)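 Real-time, in one plate: 600 HEK293 cells/well with dead-cell DNA dye, pinned compound after 5 h, 37 C incubation over 40 h; viable cells give no appreciable fluorescence.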

[3] = qHTS RealTime-Glo MT Cell Viability Assay in HepG2 cells - 40 hour (AID 1224870); conditions: RealTime-Glo luminescence; series mostly up to 76.8 µM; also: nearly all actives have a fitted effect of over 50% in size
Procedure, shortened: (§3)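 HepG2 cells (600/well) mixed with RealTime-Glo MT reagent, settled 5 h at 37 C/5% CO2 before compound addition. Nonlytic NanoLuc luminescence from viable-cell prosubstrate reduction read repeatedly during 40 h treatment at 37 C.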

[4] = A CellTox Green Cytotoxicity Assay to monitor cytotoxicity in HEK293 cells - 40 hour (AID 1224871); conditions: CellTox Green fluorescence; series mostly up to 76.8 µM; also: nearly all actives have a fitted effect of over 45% in size
Procedure, shortened: as §2

[5] = qHTS RealTime-Glo MT Cell Viability Assay in HepG2 cells - 8 hour (AID 1224873); conditions: RealTime-Glo luminescence; series mostly up to 76.8 µM; also: nearly all actives have a fitted effect of over 55% in size
Procedure, shortened: as §3

[6] = qHTS RealTime-Glo MT Cell Viability Assay in HEK293 cells - 40 hour (AID 1224874); conditions: RealTime-Glo luminescence, stronger effect = lower value; also: nearly all actives have a fitted effect of over 50% in size
Procedure, shortened: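 Kinetic, non-lysing viability readout. Seed HEK293 (600/well) with reagent, incubate 5 h at 37 C/5% CO2, pin 23 nL compound in DMSO, incubate at 37 C, read luminescence at 0, 8, 16, 24, 32, 40 h.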

[7] = A CellTox Green Cytotoxicity Assay to monitor cytotoxicity in HEK293 cells - 24 hour (AID 1224875); conditions: CellTox Green fluorescence; series mostly up to 76.8 µM; also: nearly all actives have a fitted effect of over 45% in size
Procedure, shortened: as §2

[8] = A CellTox Green Cytotoxicity Assay to monitor cytotoxicity in HepG2 cells - 16 hour (AID 1224876); conditions: CellTox Green fluorescence; series mostly up to 76.8 µM; also: nearly all actives have a fitted effect of over 45% in size
Procedure, shortened: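 Cytotoxicity was tracked as dead-cell DNA fluorescence in HepG2 cells treated with test compounds at 37 C; each time-point value comes from one kinetic series spanning 0, 8, 16, 24, 32 and 40 h.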

[9] = qHTS RealTime-Glo MT Cell Viability Assay in HepG2 cells - 32 hour (AID 1224877); conditions: RealTime-Glo luminescence; series mostly up to 76.8 µM; also: nearly all actives have a fitted effect of over 55% in size
Procedure, shortened: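 qHTS, HepG2, 600 cells/well, RealTime-Glo (NanoLuc + prosubstrate) added with cells; 5 h preincubation; DMSO compound addition; 37 C; luminescence at 0/8/16/24/32/40 h.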

[10] = qHTS RealTime-Glo MT Cell Viability Assay in HEK293 cells - 16 hour (AID 1224872); conditions: RealTime-Glo luminescence; series mostly up to 76.8 µM
Procedure, shortened: as §1
% is scaled to controls: 0 for no effect and ±100 for the full control effect.

CC[N+](C)(CC)CC
inactive: outcome [1] | outcome [2] | outcome [3] | Potency [4] | outcome [5] | max response [6] 13.2% | Potency [7] | Potency [8] | outcome [9]

C[C@H]1COc2c(C3(N)CC3)c(F)cc3c(=O)c(C(=O)O)cn1c23
inactive: outcome [1] | outcome [2] | outcome [3] | Potency [4] | outcome [10] | outcome [5] | Potency [7] | Potency [8] | outcome [9]

CCC(C)SSC(C)CC (stereo unspecified)
inactive: outcome [1] | outcome [2] | outcome [3] | Potency [4] | outcome [10] | outcome [5] | Potency [7] | outcome [9]

CCOC(=O)COc1ccc2c(C)c(CCN(CC)CC)c(=O)oc2c1Cl
inactive: outcome [1] | outcome [2] | outcome [3] | Potency [4] | outcome [5] | max response [6] 1.31% | Potency [7] | Potency [8] | outcome [9]

CCCCCCCCCCCCCCCC/C=C/C1CC(=O)OC1=O (stereo unspecified)
inactive: outcome [1] | outcome [2] | outcome [3] | Potency [4] | outcome [5] | max response [6] -0.0124% | Potency [7] | outcome [9]

CCN(CC)CC
inactive: outcome [1] | outcome [2] | outcome [3] | Potency [4] | outcome [5] | max response [6] -12.9% | Potency [8] | outcome [9]

CCCCCCCCCCCCCCBr
inactive: outcome [1] | outcome [2] | outcome [3] | Potency [4] | outcome [10] | outcome [5] | Potency [7] | Potency [8] | outcome [9]

COC(=O)C(c1ccccc1Cl)N1CCc2sccc2C1 (stereo unspecified)
inactive: outcome [1] | outcome [2] | outcome [3] | Potency [4] | outcome [10] | outcome [5] | Potency [8] | outcome [9]

COC(=O)c1cc(Cl)c(NC(C)=O)cc1OC
inactive: outcome [1] | outcome [2] | outcome [3] | Potency [4] | outcome [5] | max response [6] 0.647% | Potency [7] | Potency [8] | outcome [9]

Cc1cc(C)c(N)c(Cl)c1
inactive: outcome [1] | outcome [2] | outcome [3] | Potency [4] | outcome [5] | max response [6] 2.65% | Potency [7] | Potency [8] | outcome [9]

CC/C=C\CCCCCCCCCCOC(C)=O
inactive: outcome [1] | outcome [2] | outcome [3] | Potency [4] | outcome [10] | Potency [7] | Potency [8] | outcome [9]

C=C(C)C(=O)OCCCC
inactive: outcome [1] | outcome [2] | outcome [3] | Potency [4] | outcome [5] | max response [6] 11.4% | Potency [8] | outcome [9]

CCCCCCCCS(=O)(=O)O
inactive: outcome [1] | outcome [2] | outcome [3] | Potency [4] | outcome [5] | max response [6] -0.584% | Potency [7] | outcome [9]

Nc1cc(S(=O)(=O)O)ccc1O
inactive: outcome [1] | outcome [2] | outcome [3] | Potency [4] | outcome [5] | max response [6] 14.9% | Potency [8] | outcome [9]

Cc1ccc2cccnc2c1
inactive: outcome [1] | outcome [2] | outcome [3] | Potency [4] | outcome [5] | max response [6] 20.7% | Potency [8] | outcome [9]

CC1(C)S[C@@H]2[C@H](NC(=O)Cc3ccccc3)C(=O)N2[C@H]1C(=O)O (tested in a mixture with another compound)
inactive: outcome [1] | outcome [2] | outcome [3] | Potency [4] | outcome [10] | outcome [5] | Potency [7] | Potency [8] | outcome [9]

O=c1c(O)c(O)c1=O
inactive: outcome [1] | outcome [2] | outcome [3] | Potency [4] | outcome [5] | max response [6] -0.875% | Potency [7] | Potency [8] | outcome [9]

COc1cc(NS(=O)(=O)c2ccc(N)cc2)ncn1
inactive: outcome [1] | outcome [2] | outcome [3] | Potency [4] | outcome [5] | max response [6] 7.65% | Potency [7] | Potency [8] | outcome [9]

CC12CCCC=C1C(=O)OC2=O (stereo unspecified)
inactive: outcome [1] | outcome [2] | outcome [3] | outcome [10] | outcome [5] | max response [6] 7.32% | Potency [7] | Potency [8] | outcome [9]

CC/C=C/CCCCCCCCCCOC(C)=O
inactive: outcome [1] | outcome [2] | outcome [3] | Potency [4] | outcome [5] | Potency [7] | Potency [8]

C[C@]12C=CC(=O)C=C1[C@@H](F)C[C@@H]1[C@@H]2[C@@H](O)C[C@@]2(C)[C@H]1CC[C@]2(O)C(=O)CO
inactive: outcome [1] | outcome [2] | outcome [3] | outcome [10] | outcome [5] | max response [6] -0.454% | Potency [7] | Potency [8] | outcome [9]

COc1cnc(NS(=O)(=O)c2ccc(N)cc2)nc1
inactive: outcome [1] | outcome [2] | outcome [3] | outcome [10] | outcome [5] | Potency [7] | Potency [8]

CC(=O)Nc1ccc(S(=O)(=O)Nc2cc(C)on2)cc1
inactive: outcome [1] | outcome [2] | outcome [3] | outcome [10] | outcome [5] | max response [6] 0.358% | Potency [8] | outcome [9]

CSC(=O)c1cccc2nnsc12
inactive: outcome [1] | outcome [2] | outcome [3] | outcome [10] | outcome [5] | max response [6] -1.81% | Potency [7] | outcome [9]
